Screening results deposited in PubChem BioAssay by several laboratories.
Compounds with a hit are over-represented: about 2.6% of the library has one in this group of screens.
LMP1 NFkB inh: EBV LMP1-driven NF-kappaB luciferase reporter inhibitors, primary screen, cell-based, luminescence, single point | LMP1-induced NF-kappaB luciferase reporter cells | inhibition, % at 12.5 µM | 350,000 compounds, 0.69% hits | AID 504558, 2011; in the data active = inhibition above about 41%
EWS-Fli inh: EWS/Fli-driven NR0B1 reporter inhibitors, primary screen, A673 cells, NR0B1 luciferase, luminescence, MLPCN library; viability-normalised; AID 651661, 2012; 350,000 compounds, 0.67% hits; inhibition, % at 12.6 µM;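 active = mean inhibition of at least 50% after viability correction, with every replicate also passing that limit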;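 note: firefly luciferase signal divided by Alamar Blue viability fluorescence both relative to DMSO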
TWEAK Fn14 block: inhibitors of TWEAK-Fn14 signaling, primary screen, luciferase reporter cells, uHTS; AID 1159606, 2016; TWEAK-stimulated Fn14 reporter cells, luciferase luminescence, 8 h; inhibition, % at 10 µM; 360,000 compounds, 2% hits; in the data active = inhibition above about 50%
TROY NFkB inh: inhibitors of TROY-driven NF-kB signaling, primary screen, Q293 LMP1-TROYcd cells, NF-kB luciferase, uHTS; Q293 LMP1-TROYcd NF-kB luciferase reporter, 4 h; inhibition, % at 10 µM; 360,000 compounds, 0.98% hits; AID 1347056, 2019;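 active = compounds whose plate-normalised and pattern-corrected inhibition of the luciferase reporter signal at the single screening dose is 50% or more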
LGR2 antag: inhibitors of bursicon-induced LGR2 CRE-luciferase signal, primary screen, cell-based, HEK293, CRE-luciferase reporter, bursicon stimulation; bursicon-stimulated, 4 h; inhibition, % at 9.99 µM; 380,000 compounds, 0.35% hits; AID 720647, 2013;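 active = drop in luminescence signal, shown as inhibition above about 50% in the replicate tests, limit read from the data, passing the limit was not always enough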;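 note: agonist challenge used bursicon conditioned medium at about half maximal strength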
Hits are given with their value; - = inactive; ? = inconclusive; . = no result shown.

SMILES | LMP1 NFkB inh | EWS-Fli inh | TWEAK Fn14 block | TROY NFkB inh | LGR2 antag
NNC(=O)c1cccc(COc2ccc3c(c2)CCC3)c1 | 63 | . | - | - | ?
C/C(=N/NC(=O)c1ccc(C(C)(C)C)cc1)c1ccccn1 | 47 | - | - | - | -
O=C(NCCC1=CCCCC1)c1coc(=O)c(Br)c1 | - | . | 92 | - | .
CC(c1ccccc1)c1nnc(NC(=O)c2ccc3c(c2)OCO3)s1 (stereo not drawn) | - | - | - | - | -
O=S1(=O)C=C(Sc2nnc(-c3ccccc3)o2)c2ccccc21 | - | . | 103 | 62 | .
CCc1ccc(C(=O)NC(=S)Nc2ccc(N3CCOCC3)cc2)cc1 | - | - | - | 53 | -
Cc1sc2ncnc(NCC3CCCO3)c2c1C (stereo not drawn) | - | . | - | - | -
COc1ccc(CN(C)C[C@@H]2OCCCC[C@H](C)Oc3ccc(NC(=O)Nc4ccc(C(F)(F)F)cc4)cc3C(=O)N([C@H](C)CO)C[C@@H]2C)cc1 | . | 71 | . | . | .
CCCN1CCC(=O)N([C@H](CSc2ccc(C)cc2)c2ccccc2)CC1 | - | - | - | 50 | .
COc1cc([N+](=O)[O-])cc(/C=N/NC(=O)c2ccc(NC(=O)c3ccc(C)cc3)cc2)c1O | - | - | 70.4 | - | -
Cc1cccc(OCc2nc(-c3ccccn3)n[nH]2)c1 | - | . | - | 61.1 | .
CCCNC(=O)N1CC2(CCN(C(=O)CC3CC3)CC2)c2c(n(C)c3cc(OC)ccc23)[C@@H]1CO | . | - | . | . | -
COc1cc2c3nnc(-c4ccc(F)cc4)c-3cn(Cc3ccc(F)cc3)c2cc1OC | - | - | - | - | -
COc1cccc2c(N/N=C/c3ccccc3)cc(C)nc12 | - | - | - | - | -
CC(OC(=O)c1ccc(NC(=O)CC#N)cc1)C(=O)NC(c1ccccc1)c1ccccc1 (stereo not drawn) | - | - | - | - | -
CCOc1ccc(C(C(=O)NCC2CCCO2)N(C(=O)c2snc(C(N)=O)c2N)c2ccccc2F)cc1 (stereo not drawn) | - | - | 57 | - | -
CC(C)C(=O)NC(c1ccc([N+](=O)[O-])cc1)c1c(O)ccc2ccccc12 (stereo not drawn) | - | . | - | - | .
COc1ccc(-n2cnc3cc(NCc4ccccn4)ccc32)cc1 | - | - | - | - | -
O=c1oc2ccccc2c(O)c1/C=N/c1ccccn1 | 50 | . | - | - | .
CCNC(=O)c1cccc(NC(=O)c2cc(C3CC3)nc3c2cnn3C(C)C)c1 | - | - | - | - | -
CS(=O)(=O)N(CC(=O)Nc1ccccc1C(=O)NCc1ccco1)c1ccc2c(c1)OCCO2 | - | . | - | - | .
O=C1C(=C(c2ccccc2)N2CCOCC2)Cc2ccccc21 | 63.5 | 60.3 | 97.1 | - | 107.2
COc1ccc2c3c([nH]c2c1)[C@H](CO)N(C(C)=O)CC31CN(C(=O)c2cccc(F)c2)C1 | . | - | . | . | -
C/C=C(/C(=C/C)c1ccc(O)cc1)c1ccc(O)cc1 | - | - | - | - | -
CC(C)N(C(C)C)S(=O)(=O)c1ccc(N2CCc3ccccc3C2)nc1 | - | - | 58 | - | -
SMILES | LMP1 NFkB inh | EWS-Fli inh | TWEAK Fn14 block | TROY NFkB inh | LGR2 antag
O=C(NCC1CCN(C(=O)C(=O)c2cccs2)CC1)c1cccnc1 | . | - | . | . | -
COc1ccc2nc3oc(C(=O)NC4CCN(Cc5ccccc5)CC4)cc3cc2c1 | - | . | 53.5 | - | .
CNC[C@H]1Oc2c(NC(=O)Nc3ccc(F)cc3)cccc2C(=O)N([C@H](C)CO)C[C@@H]1C | . | - | . | . | -
CO[C@@H]1CN(C)C(=O)c2ccc(NC(=O)Cc3ccccc3)cc2OC[C@H](C)N(C(C)=O)C[C@@H]1C | . | - | . | . | -
Cc1ccc(C(=O)COC(=O)c2cccc(NC(=O)c3ccc([N+](=O)[O-])cc3[N+](=O)[O-])c2)cc1 | - | . | - | 59 | .
COC(=O)c1ccc(C(=O)OC)c(NC(=O)CN(c2ccc3c(c2)OCO3)S(C)(=O)=O)c1 | - | - | - | 57 | -
C[C@H](NC(=O)[C@H]1[C@H](CO)[C@H]2Cn3c(ccc(/C=C/c4ccccc4)c3=O)[C@@H]1N2)c1ccccc1 | . | - | . | . | -
Cc1cc(C)cc(C(=O)NC(=S)Nc2ccc(-c3cc4ccccc4oc3=O)cc2)c1 | - | . | - | 57 | -
CC1(C)CCC(=O)N(c2ccc(OC(F)(F)F)cc2)C1=O | - | - | - | - | -
NNC(=O)COc1ccc(-c2nccc(-c3ccc(F)cc3)n2)cc1 | - | - | 55 | - | -
